Screens as filed in PubChem.
p53ts 39C tox: cytotoxicity in p53ts cells at nonpermissive temperature; H1299-p53A138V viability at 39C, ATP luminescence, 24 h; Potency, µM (titrated, usually from 46.1 µM), for inactives: at the highest dose activity change, negative = cell killing, most hits filed as cytotoxic; hit rate 1.5% among 130,000; AID 902; also: % is scaled to controls: 0 for no effect and ±100 for the full control effect; nearly all actives have a fitted effect of over 55% in size
Imprint erasure: genomic imprint erasure induction; mouse ES Peg3-LacZ reporter, beta-gal luminescence, 40 h; Potency, µM (doses to about 60.7 µM), for the others: top-dose activity change, positive = activation, hits mostly activators; hit rate 0.02% among 110,000; AID 1948
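Readout: BetaGlo luminescence (5 min, room temp) for LacZ from the normally silent maternal Peg3 allele in female Peg3LacZ-Neo ES cells. Cells 300/well, 40 h, 37C, 5% CO2. Data normalized per plate to negative controls.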
p53ts 32C kill: kills p53ts cells at the permissive temperature; AID 924; hit rate 0.93% among 130,000; H1299-p53A138V at 32C, ATP luminescence viability, 24 h; Potency, µM (titrated, usually from 46.1 µM), inactives show at the top dose activity change, negative = cytotoxicity, usual class: cytotoxic;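 also: 0% = DMSO and -100% = full killing by reference compound; nearly all actives have a fitted effect of over 55% in size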
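Cells: H1299 p53ts (A138V), 600/well, pre-incubated 16–30 h at 37C. Cpd up to 46 uM, 24 h, 32C. Readout: ATPlite luminescence, 20 min RT. Normalization: DMSO vs tamoxifen 100 uM. AC50 by Hill equation.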
IkB signaling: inhibitors of IkB signaling in ABC-DLBCL cells; ABC-DLBCL IkBa-CBG/CBR dual luciferase ratio, 4 h; response scale: scaled: untreated 0%, proteasome inhibitor 100%; Potency, µM (series often up to 57.1 µM), for the others: top-dose IkBa stabilization activation; hit rate 0.04% among 110,000; AID 445; active = well fitted curve in the direction sought with a large enough effect in the signal ratio, not every such curve was filed as active; inconclusive = small, poorly fitted or top-dose-only effect, or a change in a side signal; the % refers to the signal ratio;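 also: the direction sought is a rising ratio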
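In this assay, an IκBα–CBG68 fusion accumulates when IKK-driven degradation is blocked; native CBR normalizes for cell number. OCI-Ly3 cells were treated 4 h with compound and doxycycline, then green and red light read after Chroma-Glo addition.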
* marks the source's active call; other numbers are inactive results; ? = inconclusive; / = no result given; [ ] = dose if it differs, or a comment. Hits are enriched below; roughly 1.6% of the tested compounds scored in any of these assays. Unless noted, calls follow the shape of the dose curve; as a rule, active = well fitted curve in the direction sought with a large enough effect; inconclusive = small, poorly fitted or top-dose-only effect, or another doubt; inactive = no such curve, though single readings can be large; an effect the other way counts as inactive or inconclusive. Potency is read from the fitted curve at half-maximal effect.

SMILES	p53ts 39C tox	Imprint erasure	p53ts 32C kill	IkB signaling
C[C@@H]1CC2C3CCC4=CC(=O)C=CC4(C)[C@@]3(F)[C@@H](O)CC2(C)[C@@]1(O)C(=O)CO (stereo partly drawn)	/	-3.9%	/	/
COC(=O)CC[C@@H](C)[C@H]1CC[C@H]2[C@H]3CC[C@H]4C[C@@H]5CC[C@@]4(C)C3(O5)[C@@H](Br)[C@@H](Br)[C@@]12C	16.9%[9.22 µM]	/	10.1%[9.22 µM]	-0.5%[11.4 µM]
CC(C)c1ccc(OC(=O)c2cc(-c3ccc4c(c3)OCCO4)on2)cc1	20µM*	-18.7%[10.9 µM]	12.6µM*	0.2%
Cn1cc(SCC(=O)NCc2ccc3c(c2)OCO3)c2ccccc21	6.3%	-86.8%	-15.4%	-3.8%
O=C1N[C@@H](Cc2ccccc2)C(=O)N2CCCC12 (stereo partly drawn)	/	-10.8%[97.3 µM]	/	/
COC(=O)C(CCSC)NC(=O)c1c(C)oc2ncn(CC(C)C)c(=O)c12 (stereo not drawn)	-14.1%	11.0%[10.9 µM]	-4.0%	-1.6%
Cc1c(-c2nc(N)nc(C3CC3)c2C)nc(N)nc1C1CC1	-8.9%[9.22 µM]	-11.0%[10.9 µM]	4.1%[9.22 µM]	1.1%[11.4 µM]
O=C(Nc1ccc2c(c1)nc1n2CCSC1)c1ccco1	3.16µM*	-45.7%	2µM*	?
Cn1c(=O)[nH]c(=O)c2c1nc(CN1CCN(c3cccc(Cl)c3)CC1)n2CCCc1ccccc1	3.98µM*	-79.5%	5.01µM*	7.0%
COc1cccc(CNC(=O)c2cc3c(=O)n(C)c4ccccc4c3n2C)c1	10µM*	-9.2%[10.9 µM]	-2.5%	?
Cc1cccc2c1-c1sc(C(=O)NCCCN3CCN(c4cccc(Cl)c4)CC3)cc1CO2	12.6µM*	-31.0%[10.9 µM]	-3.4%	1.5%
Cc1c(N=c2c(=O)c3ccccc3c2=O)c(=O)n(-c2ccccc2)n1C	12.6µM*	-46.7%	10µM*	?
CCCCc1ccc(C(=O)Nc2ccc3nc(N4CCN(CC)CC4)cc(C)c3c2)cc1	7.94µM*	-26.1%[10.9 µM]	-7.6%	?
c1ccc(-c2cccc(-c3ccccn3)n2)nc1	0.794µM*	-20.1%	?	1.8%
CN1C(=O)CSc2ccc(NC(=O)N3CCc4ccccc43)cc21	?	-45.4%	10µM*	?
CCN1CCN(c2cc(C)c3cc(NC(=O)/C=C/c4cccc(OC)c4OC)ccc3n2)CC1	?	-1.7%[10.9 µM]	?	11.0%
CCCC(=O)Nc1ccc2nn(-c3ccc(CC)cc3)nc2c1	10µM*	-10.1%[10.9 µM]	-17.4%	-4.5%
CCOC(=O)Cc1c(C)nc2c(-c3cccc(Br)c3)c[nH]n2c1=O	12.6µM*	-29.6%	?	?
COc1ccccc1N1CCN(Cc2cc(Br)c(O)c3ncccc23)CC1	15.8µM*	-25.0%	-18.5%	?
O=C(Nc1ccc2oc(-c3cccc(Cl)c3Cl)nc2c1)c1cccc(Br)c1	10µM*	-8.4%[10.9 µM]	?	-0.4%
Nc1ccc2nc(-c3cc(Cl)c(N)c(Cl)c3)[nH]c2c1	?	/	14.1µM*	/
COCCNC(=O)c1ccc(-n2c(=O)c(=O)[nH]c3ccccc32)cc1	8.7%	/	7.5%	/
COc1cccc(Cn2c(=O)c(-c3cn(C)c4ccccc34)nc3cnc(N4CCNCC4)nc32)c1	-18.4%	-56.9%	-9.8%	1.6%[11.4 µM]
O=S1(=O)C=C(Sc2nc3cc(Cl)ccc3o2)c2ccccc21	20µM*	-36.8%	10µM*	?
O=C(Nc1cccc(C(F)(F)F)c1)c1noc2c1CCc1ccccc1-2	-15.9%	-2.9%[10.9 µM]	-0.9%	?
SMILES	p53ts 39C tox	Imprint erasure	p53ts 32C kill	IkB signaling
O=C(NC1CC1)c1ccc(-c2nc3ccccc3s2)s1	0.398µM*	-83.1%	0.501µM*	?
Cc1ccc(Cl)cc1-n1c(SCC(=O)NCc2ccccc2)nc2n[nH]c(C)c2c1=N	?	3.9%[10.9 µM]	-4.1%	-1.5%
CC(CN(C)C)NC(=O)c1ccc(Cc2nc3ccccc3[nH]2)cc1 (stereo not drawn)	-1.3%	/	8.3%	/
CN(C)CC(C)(C)CNC(=O)c1ccc(Cc2nc3ccccc3[nH]2)cc1	3.0%	/	-1.6%	/
Cc1ccc(C(O)c2nc3ccccc3n2C(C)C)cc1 (stereo not drawn)	15.5%	5.1%	7.0%	-4.2%
CCN(CC)S(=O)(=O)c1nnc(NC(=O)COc2ccc(Cl)cc2)s1	15.8µM*	16.5%[10.9 µM]	?	?
COc1ccc(C)cc1NC(=O)c1c2c(nc3ccccc13)C(=O)N(C1CCCCC1)C2	10µM*	-7.6%[10.9 µM]	-22.1%	?
O=C(N/N=C/c1c[nH]c2ccccc12)c1cc(-c2cccc3ccccc23)n[nH]1	14.5%	/	2.8%	/
Cc1ccc(NC2=C/C(=N\S(=O)(=O)c3cccs3)c3ccccc3C2=O)c(C)c1	7.08µM*	/	3.16µM*	/
CCCC(=O)C1=C(c2ccc(C)cc2)N(C(=O)CCC)n2cnnc2S1	-9.6%	-12.7%[10.9 µM]	24.3%	4.4%
CCCNC(=O)C1CCC(Cn2c(=O)c3sccc3n(CC(=O)N3CCCC(C)C3)c2=O)CC1 (stereo not drawn)	-6.5%	-4.4%[10.9 µM]	8.7%	0.8%
COc1ccc(-c2c(O)c3c(OC)c4c(cc3oc2=O)OC(C)(C)C=C4)cc1	6.31µM*	0.9%	7.94µM*	/
CNc1nc(-c2ccc(N(C)C)cc2)nc2ccccc12	10µM*	-38.5%	12.6µM*	-7.2%[11.4 µM]
CCn1c(SCC(=O)Nc2cc(C)on2)nc2c(c1=O)SC(C)C2 (stereo not drawn)	11.0%	-7.8%	3.8%	-2.0%
Cc1ccc2nc3ccc(N4CCN(C)CC4)nn3c(=O)c2c1	?	-15.0%	3.98µM*	-2.8%
COc1cccc(-c2nnc(Nc3nc4c(F)cccc4s3)o2)c1	12.6µM*	-43.6%	?	?
Cc1ccc(CSc2ncc(Cl)c(C(=O)Nc3nc4ccc(C)cc4s3)n2)cc1	-13.8%	-11.0%[10.9 µM]	-2.1%	?
CN(C)C(=O)c1ccc(-c2cc(NCc3ccccc3)ncn2)cc1	-2.6%	-0.8%	1.3%	1.4%[11.4 µM]
COc1ccc2nc(NC(=O)c3nc(SC(C)C)ncc3Cl)sc2c1	-9.1%	-5.6%[10.9 µM]	1.4%	-0.5%
COc1ccc(CNc2nc(-c3ccc(C(=O)N(C)C)cc3)nc3ccccc23)c(OC)c1	-16.3%	-9.3%	-20.9%	-1.5%[11.4 µM]
CC(C)(C)NS(=O)(=O)c1ccc2nc(NC(=O)c3cccnc3)sc2c1	-5.0%	5.7%[10.9 µM]	20.0%	?
COc1cc(C(=O)O[C@@H]2CC(C)=CC[C@@]3(C)CC[C@](O)(C(C)C)[C@H]23)ccc1O	/	/	/	0.6%[11.4 µM]
CCCCN(Cc1ccco1)C(=O)c1cc2c(s1)-c1c(C)cccc1OC2	?	16.6%[10.9 µM]	?	?
COc1ccc(Nc2c3c(nc4ccc(NC(=O)/C=C/c5cc(OC)c(OC)c(OC)c5)cc24)CCCC3)cc1OC	10µM*	-36.4%[10.9 µM]	12.6µM*	?
COc1ccc2cc3cc(C(=O)Nc4cc(C)c(Cl)cc4OC)oc3nc2c1	19.0%	3.4%[10.9 µM]	5.9%	?
COc1ccc(S(=O)(=O)Nc2cccc(-c3ccc(N4CCCCC4)nn3)c2)cc1F	12.6µM*	-12.3%[10.9 µM]	12.6µM*	-0.5%
Cc1cc(C(=O)COC(=O)CNC(=O)c2ccco2)c(C)n1Cc1ccco1	16.1%	/	/	/
O=C(Nc1nnc(/N=C/c2ccco2)s1)c1ccc(F)cc1	12.6µM*	-39.8%	10µM*	1.4%
CCCN(C(=O)c1cc2c(s1)-c1ccccc1OC2)c1ccccc1F	-11.0%	-18.5%[10.9 µM]	17.5%	?
